# Screening data from PubChem BioAssay.
# NOD2 RIPK2 PPI: NOD2-RIPK2 protein interaction inhibition; O43353; CHO BLA complementation NOD2-RIPK2, CCF4 ratio; inhibition, % at 4.98 µM; actives 0.38% (n = 360,000); AID 624267; in the data active means inhibition above about 21%;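 further: 0% = vehicle only and 100% = reference blocker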
# CRFR2-BP antag: CRF-BP/CRF-R2 complex antagonism | actives 0.59% (n = 350,000) | inhibition, % at 11.8 µM | HEK293 CRF-R2/CRF-BP, CRF-induced calcium fluorescence | AID 588475;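 active means inhibition of the ligand-induced calcium signal above about 50% at the single tested concentration, limit read from the data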
# TLR9-MyD88 block: inhibitors of human TLR9-MyD88 binding. actives 0.21% (n = 340,000). Q9NR96+Q99836. AID 504734. inhibition, % at 4.98 µM. CHO BLA complementation TLR9-MyD88, CCF4 FRET ratio;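 active means inhibition above the mean over all tested compounds plus 3 SD, cut at about 21% in these data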;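 further: 0% = DMSO only wells and 100% = clavulanate BLA inhibitor control wells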
# TLR4 MyD88 comp: blocks binding of human TLR4 to MyD88. HeLa CL3-4 TLR4/MyD88 BLA complementation, FRET ratio. inhibition, % at 8.4 µM. actives 0.18% (n = 200,000); in the data active means inhibition above about 25%;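 further: 0% = vehicle and 100% = reference inhibitor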
# Target sequence (O00206 whole entry, looked up): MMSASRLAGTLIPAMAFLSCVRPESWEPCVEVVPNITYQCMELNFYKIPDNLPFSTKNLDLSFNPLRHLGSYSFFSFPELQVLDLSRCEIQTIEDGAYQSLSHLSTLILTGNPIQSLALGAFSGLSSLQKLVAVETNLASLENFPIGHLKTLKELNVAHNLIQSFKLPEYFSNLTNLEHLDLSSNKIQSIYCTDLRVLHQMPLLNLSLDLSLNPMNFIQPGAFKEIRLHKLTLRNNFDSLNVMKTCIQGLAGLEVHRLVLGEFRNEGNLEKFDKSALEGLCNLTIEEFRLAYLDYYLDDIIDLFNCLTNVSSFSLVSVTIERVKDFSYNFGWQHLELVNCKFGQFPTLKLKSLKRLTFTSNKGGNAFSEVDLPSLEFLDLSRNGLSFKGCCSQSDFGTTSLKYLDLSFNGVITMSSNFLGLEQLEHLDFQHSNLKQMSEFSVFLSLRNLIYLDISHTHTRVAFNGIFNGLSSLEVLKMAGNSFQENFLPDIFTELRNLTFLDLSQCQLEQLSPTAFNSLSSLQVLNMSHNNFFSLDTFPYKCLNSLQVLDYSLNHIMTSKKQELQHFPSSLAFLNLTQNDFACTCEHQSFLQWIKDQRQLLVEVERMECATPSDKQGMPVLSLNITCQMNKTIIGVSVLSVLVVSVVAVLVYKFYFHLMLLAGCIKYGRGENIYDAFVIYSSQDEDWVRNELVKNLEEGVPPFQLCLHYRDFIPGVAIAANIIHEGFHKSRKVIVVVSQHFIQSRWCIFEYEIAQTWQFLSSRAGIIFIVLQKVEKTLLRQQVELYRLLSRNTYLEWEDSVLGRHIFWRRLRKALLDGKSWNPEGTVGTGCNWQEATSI
# Target sequence (Q99836 whole entry, looked up): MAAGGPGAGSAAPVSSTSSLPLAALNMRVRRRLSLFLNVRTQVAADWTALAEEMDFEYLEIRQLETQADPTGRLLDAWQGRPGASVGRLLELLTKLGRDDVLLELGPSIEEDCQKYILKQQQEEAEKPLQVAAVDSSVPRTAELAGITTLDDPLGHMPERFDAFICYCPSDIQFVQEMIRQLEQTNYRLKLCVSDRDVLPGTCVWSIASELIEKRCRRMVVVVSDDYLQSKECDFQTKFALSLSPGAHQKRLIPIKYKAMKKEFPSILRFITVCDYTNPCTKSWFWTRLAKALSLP
# m5-HT2A agonist: agonists of mouse serotonin 5-HT2A receptor (HTR2A) | CHO-K1 mHTR2A beta-arrestin complementation, luminescence; percent of 30 µM serotonin response | activation, % at 7.6 µM | actives 0.66% (n = 360,000);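 active means activation above a run cutoff, the mean activation of all tested compounds plus 3 SD, cut at about 14% in these data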;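 further: 0% = plate median of compound wells and 100% = 30 µM serotonin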
# ABHD5 PLIN5 PPI: ABHD5-PLIN5 protein interaction inhibition; Split G. princeps luciferase complementation, luminescence, 4 h; inhibition, % at 4 µM; actives 0.78% (n = 360,000); AID 602281;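 active means inhibition above the mean inhibition across every tested compound plus 3 SD, cut at about 22% in these data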;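 further: 0% = DMSO only wells and the 100% control is not disclosed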
# ABHD5-PLIN5 conf: ABHD5-PLIN5 interaction inhibition, confirmed | shares compounds with ABHD5 PLIN5 PPI | biochemical ABHD5-PLIN5 interaction, luminescence | inhibition, % at 4 µM | actives 67% (n = 2,200); in the data active means inhibition above about 23%;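 further: 0% = DMSO vehicle wells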
# HNF4 split-luc: active in HNF4 split-luciferase counter-screen for ABHD5-PLIN5 inhibitors | AID 651674 | actives 77% (n = 2,200) | inhibition, % at 4 µM | HNF4 dimerization, luminescence, biochemical | shares compounds with ABHD5 PLIN5 PPI;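 active means mean inhibition across replicate wells exceeding the computed hit threshold, cut at about 13% in these data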;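 further: light from luciferase halves that rejoin when HNF4 fusion proteins dimerize; 0% = DMSO only wells and the 100% control is not given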
# * hit, by the source's call; · = no result given. Rows were chosen to be rich in hits. Some 2.4% of all compounds tested hit in one or more screens of this group.
SMILES,NOD2 RIPK2 PPI,CRFR2-BP antag,TLR9-MyD88 block,TLR4 MyD88 comp,m5-HT2A agonist,ABHD5 PLIN5 PPI,ABHD5-PLIN5 conf,HNF4 split-luc
CN(C)CCCN(C(=O)CCc1ccccc1)c1nc2ccc(Cl)cc2s1,3.5,-65.2,2.7,3.3,-9.7,39.4*,23.8*,0.6
CC(NC(=O)/C=C/c1ccco1)c1nc2ccccc2n1Cc1ccccc1F (stereo not given),-6.0,49.1,-10.9,-14.5,2.9,35.0*,13.3,12.3
CC(=O)C(C(C)=O)C1(O)C(=O)c2ccccc2C1=O,3.1,26.4,4.1,-13.8,0.8,41.3*,4.0,10.9
O=c1c(C(c2ccccc2)c2c(O)nc3n(c2=O)CCS3)c(O)nc2n1CCS2,-3.6,3.0,1.4,1.8,-3.2,24.9*,55.6*,58.9*
O=S(=O)(c1ccc(Cl)cc1)N1CCN(C2CCN(Cc3ccccc3)CC2)CC1,0.5,6.0,-3.2,2.8,-2.6,4.5,·,·
CC(C)C[C@H]1CN([C@@H](Cc2ccc(O)cc2)CN2CCC[C@H]2CN2C(=O)C(=O)NC[C@@H]2Cc2ccccc2)C(=O)C(=O)N1CC1CCCCCC1,0.0,·,·,·,-2.1,1.5,·,·
CN(C)c1ccc(-c2[nH][nH]c(=O)c2NC(=O)c2ccc3ccccc3n2)cc1,10.4,·,·,·,-2.0,54.2*,-52.1,47.9*
CC(=O)C1=C(O)C(=O)N(Cc2ccccc2)C1c1ccc([N+](=O)[O-])cc1 (stereo not given),5.1,·,-7.3,·,1.3,-1.9,·,·
Cc1ccc(CONS(=O)(=O)c2cc(C)ccc2C)cc1,0.4,-0.2,-7.8,·,0.8,-1.9,·,·
CCOc1ccccc1C1N=C(c2ccc(OC)cc2)CC(c2ccccc2O)N1 (stereo not given),12.4,-6.4,10.3,6.6,-0.7,25.2*,56.9*,47.6*
Brc1ccc(C2=CC(c3ccco3)n3nnnc3N2)cc1 (stereo not given),-7.5,1.1,-4.9,·,-4.7,9.0,·,·
Cc1cccc2sc(N(CCCN(C)C)C(=O)c3ccc(Cl)s3)nc12,8.1,-12.5,-19.6,-1.9,11.1,25.3*,15.7,8.1
CN1CCN(C(=S)c2cn(Cc3ccc(Br)cc3)c3ccccc23)CC1,5.5,-7.9,-3.3,-0.5,-8.6,27.6*,8.0,3.0
CSc1nnc(NC(=O)c2nc(S(=O)(=O)Cc3ccccc3)ncc2Cl)s1,5.8,26.7,-6.2,·,11.6,23.5*,68.8*,41.9*
CC(=O)c1ccc(OCc2cn(CC(=O)c3ccc(O)cc3)nn2)cc1,-3.4,-14.7,0.4,·,2.3,23.5*,20.4,23.7*
CCCCCCCCN1C(=O)[C@H](CC(=O)NCc2ccc(C)o2)C[C@@]2(C(=O)OC)CCCCC=C12,0.2,·,·,·,-2.1,35.9*,22.6*,6.7
Cc1cc(C)cc(N2C(=O)C=CC2=O)c1,17.6,34.0,15.9,·,0.8,35.1*,28.8*,88.5*
C=CCOC(=O)C1=C[C@H](C(C)(C)C)[C@@H](CCCO)[C@H](OCC)O1,0.4,5.4,-10.8,·,-3.8,-1.7,·,·
N#Cc1ccc(S(=O)(=O)N2CCCCC2c2cc(C(=O)Nc3cccc4c3CCCC4)no2)cc1 (stereo not given),-1.3,·,·,·,0.2,1.8,·,·
O=C(Cn1nc(-c2ccccc2)ccc1=O)N1CCOCC1,-2.5,-2.4,-3.4,16.5,1.8,2.8,·,·
Cc1cccc[n+]1CC(=O)/C=C1\N(C)c2ccccc2C1(C)C,-4.1,6.0,5.2,-3.1,-4.6,-0.6,·,·
COc1ccc(Cl)cc1N/C(N)=N/c1nc(C)cc(=O)[nH]1,3.7,11.2,-1.2,-8.4,-0.5,3.6,·,·
CCOC(=O)C[C@@H]1OC[C@H](C)N1S(=O)(=O)c1ccc(C)cc1,-5.9,·,·,·,0.0,-1.7,·,·
CCCCCc1cc(=O)oc2c(C(CCN3CCCCC3)c3ccc(OC)cc3)c(OC)cc(OC)c12 (stereo not given),10.9,-8.9,-1.4,·,-10.6,26.4*,6.5,6.5
c1ccc(N=NC2=NN(c3ccccc3)CS2)cc1,-9.3,26.1,-4.5,·,-3.1,-1.1,·,·
SMILES,NOD2 RIPK2 PPI,CRFR2-BP antag,TLR9-MyD88 block,TLR4 MyD88 comp,m5-HT2A agonist,ABHD5 PLIN5 PPI,ABHD5-PLIN5 conf,HNF4 split-luc
Cc1ccc(NC2=C(Cl)C(=O)OC2NC(=O)c2ccccc2)cc1 (stereo not given),4.6,9.9,5.8,-11.8,-2.5,-6.1,·,·
CC(C)=NNc1cnnc2ccc([N+](=O)[O-])cc12,-9.0,·,·,·,-4.4,-4.9,·,·
COc1ccc(C(=O)/C=C/c2ccc(OC)c(O)c2)c(F)c1,5.9,3.8,10.2,4.3,-3.2,29.4*,55.4*,49.7*
CN1CCN(C2CN(CCc3ccccc3)S(=O)(=O)C2)CC1 (stereo not given),-7.8,·,·,·,-5.6,-1.9,·,·
CC(=O)N(c1ccc2oc(=O)sc2c1)S(=O)(=O)c1ccc(C(=O)O)cc1,-6.5,-4.4,-1.5,·,2.5,25.3*,-42.5,81.6*
COc1ccc(Cl)cc1N/C(N)=N/c1nc(CSc2ccc(C)cc2)cc(=O)[nH]1,-1.3,-9.5,-1.0,1.9,-1.1,103.7*,3.1,4.9
Cc1ccc(C(=O)Nc2cccc(-c3cn4ccccc4n3)c2)cc1,-5.6,15.3,-5.0,5.2,-1.4,-1.0,·,·
COc1ccc(C(C)=NOC(=O)c2c(-c3ccccc3Cl)noc2C)cc1CN1CCOCC1,18.3,-4.8,7.0,·,-5.4,-4.2,·,·
CC1(C(=O)NCCC(F)(F)F)Cc2c(-c3ccccc3)ccnc2O1 (stereo not given),-2.2,·,·,·,-1.9,7.5,·,·
CCCCNC(=O)C1(C)CCN1C(=O)c1cccc2c1OCCO2 (stereo not given),-5.6,·,·,·,-0.1,0.0,·,·
Cc1nn(-c2ccccc2)c2c1C(c1ccc([N+](=O)[O-])cc1)N1C(=N2)C(=O)Nc2ccccc21 (stereo not given),-4.3,-2.2,5.3,5.3,0.7,4.2,·,·
CCCCOCC(O)Cn1c(C)nc2ccccc21 (stereo not given),-6.7,16.7,-1.0,6.7,4.9,8.3,·,·
Cc1nc(C(C)NC(=O)c2cc(COc3ccc(C)c(C)c3)on2)c(C)s1 (stereo not given),-2.7,-2.3,-3.6,·,0.7,29.2*,2.5,10.1
